Among the data in PubChem BioAssay (Tox21) are Potency, outcome and activity change, positive = activation values, retold here.

Experiment [1] can be described thus: qHTS assay to identify small molecule antagonists of the estrogen related receptor (ERR) signaling pathway from Tox21 library - cell viability counter screen (AID 1224834). Note: nearly all actives have a fitted effect of over 30% in size. Note: potency is the fitted concentration of half-maximal effect. The procedure, abridged:
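After 17.5 h of compound exposure at 37 C, ERR cells are incubated with CellTiter-Fluor for 30 min and fluorescence intensity serves as the viability measure.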
Background: qHTS replaces the single test concentration by a dilution series.

The target of experiment [2] is Luciferin 4-monooxygenase (Photinus pyralis) (UniProt P08659). Kind of experiment: qHTS assay to identify small molecule inhibitors of firefly luciferase (AID 1224835). Note: nearly all actives have a fitted effect of over 25% in size. Note: potency is the fitted concentration of half-maximal effect. The method, boiled down: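 Inhibition of purified Photinus luciferase is measured by luminescence. Substrate levels (D-luciferin, ATP) sit at their KM values. Each compound is tested in a concentration series.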

Experiment [3] in a line: qHTS assay to identify small molecule agonists of the constitutive androstane receptor (CAR) signaling pathway - cell viability counter screen (AID 1224836). Note: nearly all actives have a fitted effect of over 45% in size. Note: potency is the fitted concentration of half-maximal effect. The method, boiled down: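 HepG2 cells stably carrying hCAR and a CYP2B6-2.2kb reporter; 15-concentration compounds plus PK11195 (final 0.75 uM), 23 hr at 37 C/5% CO2. Viability read by CellTiter-Fluor fluorescence.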

A short description of experiment [4]: qHTS assay to identify small molecule antagonists of the constitutive androstane receptor (CAR) signaling pathway - cell viability counter screen (AID 1224837). Note: nearly all actives have a fitted effect of over 45% in size. The method, boiled down:
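Counter screen run in HepG2-CYP2B6-hCAR cells: 4 hr settle, compound titration (15 concentrations) with 50 nM CITCO, 23 hr at 37 C/5% CO2, CellTiter-Fluor fluorescence.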

Experiment [5] can be described thus: qHTS assay to identify small molecule antagonists of the estrogen related receptor signaling pathway with the pleiotropic PPARgamma coactivator (PGC) from Tox21 10K library - cell viability counter screen (AID 1224840; active = well fitted cell-killing curve with a large enough effect in the repeat runs, not every such curve was filed as active; note: nearly all actives have a fitted effect of over 40% in size; note: potency is the fitted concentration of half-maximal effect). The method, boiled down: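 Following seeding of 2,000 PGC/ERR cells/well and 6 hours' incubation, test compounds were delivered in DMSO. The plates then sat 17.5 hours at 37 C before a fluorogenic live-cell protease reagent (CellTiter-Fluor) was read after 30 min.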

The target of experiment [6] is Thyrotropin receptor (Homo sapiens) (UniProt P16473). Kind of experiment: qHTS assay to identify small molecule agonists of the thyroid stimulating hormone receptor (TSHR) signaling pathway (AID 1224843; calls by dose curve; note: nearly all actives have a fitted effect of over 45% in size). The method, boiled down:
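HEK293 cells stably bearing the thyrotropin receptor were plated at 800 cells/well and challenged with compound (30 min, RT). Accumulated cAMP was quantified via cAMP-d2 competing for cryptate-tagged antibody.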

Experiment [7] can be described thus: qHTS assay to identify small molecule agonists of the hypoxia (HIF-1) signaling pathway - cell viability counter screen (AID 1224844; calls by dose curve; note: nearly all actives have a fitted effect of over 50% in size). The procedure, abridged: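 Cells (HRE-bla ME-180, 2,000 per well) sat 5 hrs at 37C, got compound for 17 hrs, were read for CCF4-AM FRET, and were finally lysed with CellTiter-Glo for a 30 min room-temperature luminescence read.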

Experiment [8] is described as follows: qHTS assay to identify small molecule agonists of H2AX (AID 1224845; active = well fitted activation curve with a large enough effect in the signal ratio in the repeat runs, not every such curve was filed as active; the % refers to the signal ratio). The procedure, abridged:
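Phospho-H2AX Ser139 measured by HTRF (ex 320 nm; em 665 and 620 nm) after 24 hr antibody incubation. Compounds, 15 concentrations, 0.76% DMSO, were applied to CHO-K1 cells for 3hr at 37C before lysis.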

Experiment [9] can be described thus: qHTS assay to identify small molecule agonists of the hypoxia (HIF-1) signaling pathway (AID 1224846; active = well fitted activation curve with a large enough effect in the signal ratio in the repeat runs, not every such curve was filed as active; the % refers to the signal ratio). The procedure, abridged: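 A low-serum medium (0.5% dialyzed FBS) holding 2,000 HRE-bla ME-180 cells per well is preincubated for 5 hrs, dosed with compounds by pintool, and kept a further 17 hrs at 37C, 5% CO2 before CCF4-AM FRET detection of beta-lactamase.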

The nature of experiment [10]: qHTS assay to identify small molecule agonists of H2AX - cell viability counter screen (AID 1224847; calls by dose curve; note: nearly all actives have a fitted effect of over 30% in size; note: potency is the fitted concentration of half-maximal effect). The procedure, abridged: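 CHO-K1 cells plated overnight at 37C, then exposed 3 h at 37C to compounds at 15 concentrations (0.76% DMSO final). Viability by CellTiter-Glo luminescence after 30 min at room temperature.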
A short description of experiment [11]: qHTS RealTime-Glo MT Cell Viability Assay in HepG2 cells - 24 hour (AID 1224867). Note: nearly all actives have a fitted effect of over 50% in size. The method, boiled down:
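HepG2 cells (600/well) were dispensed with RealTime-Glo reagents, incubated 5 h at 37 °C, then treated with compounds in DMSO for up to 40 h. Nonlytic NanoLuc luminescence reflecting viable cells was read at each stated time point.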

Experiment [12] is described as follows: qHTS RealTime-Glo MT Cell Viability Assay in HEK293 cells - 32 hour (AID 1224868). Note: nearly all actives have a fitted effect of over 50% in size. Note: potency is the fitted concentration of half-maximal effect. The method, boiled down:
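HEK293 cells seeded with NanoLuc/prosubstrate reagent, rested 5 h at 37 C, then dosed and kept at 37 C up to 40 h. Nonlytic real-time luminescence from viable cells read at 0, 8, 16, 24, 32 and 40 h.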

Experiment [13] in a line: A CellTox Green Cytotoxicity Assay to monitor cytotoxicity in HEK293 cells - 0 hour (AID 1224869). Note: nearly all actives have a fitted effect of over 50% in size. The procedure, abridged:
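Fluorescence intensity, read at 0, 8, 16, 24, 32 and 40 h of compound treatment, reflected dye binding to DNA of dead HEK293 cells; compounds (23 nL, DMSO) were added 5 h after plating cells with reagent.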

The nature of experiment [14]: qHTS RealTime-Glo MT Cell Viability Assay in HepG2 cells - 40 hour (AID 1224870). Note: nearly all actives have a fitted effect of over 50% in size. The procedure, abridged:
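Real-time viability: cells seeded at 600 per well together with NanoLuc and cell-permeant prosubstrate, compounds added after 5 h incubation. Luminescence tracked at 0, 8, 16, 24, 32 and 40 h of exposure.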

Experiment [15] has as its target Nuclear receptor subfamily 1 group I member 3 (Homo sapiens) (UniProt Q14994). Briefly: qHTS assay to identify small molecule antagonists of the constitutive androstane receptor (CAR) signaling pathway (AID 1224838).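 Note: HepG2 cells stably expressing hCAR with CYP2B6 luciferase reporter stimulated by CITCO; nearly all actives have a fitted effect of over 40% in size.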 The procedure, abridged:
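Cell line: HepG2 double-stable for hCAR and CYP2B6-2.2kb reporter. Agonist: CITCO, 50 nM final. Compounds: 15 concentrations, 24 h, 37 C. Detection: ONE-Glo luminescence.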

Experiment [16] can be described thus: qHTS assay to identify small molecule antagonists of the estrogen related receptor signaling pathway with the pleiotropic PPARgamma coactivator (PGC) from Tox21 10K library (AID 1224841; call rule not given here). The method, boiled down: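 qHTS antagonist format: PGC/ERR cells, 2k/well, compound in DMSO by pin transfer after 6 h attachment, 18 h treatment at 37 C, One-Glo luminescence read at 30 min.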

Experiment [17] is described as follows: qHTS assay to identify small molecule antagonists of the estrogen related receptor (ERR) signaling pathway from Tox21 library (AID 1224848). Note: nearly all actives have a fitted effect of over 50% in size. The method, boiled down: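 Reading was by luminescence 30 min after ONE-Glo addition. Before that, ERR cells at 2,000 per well had rested 6 h at 37 C/5% CO2 and then received pin-tooled compounds in DMSO for 18 h at 37 C.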

Experiment [18] in a line: qHTS assay to identify small molecule agonists of the estrogen related receptor (ERR) signaling pathway from Tox21 library (AID 1224849; calls by dose curve; note: nearly all actives have a fitted effect of over 15% in size). Particulars: ERR reporter cell line, ONE-Glo luciferase, 18 h; at 92.4 µM (top of the series). The procedure, abridged: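 Screening used an NTP-provided ERR luciferase cell line. Compounds in DMSO were added 6 h after seeding and left 18 h at 37 C before a 30 min ONE-Glo step and luminescence reading.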

In experiment [19] the target is Nuclear receptor subfamily 1 group I member 3 (Homo sapiens) (UniProt Q14994). Kind of experiment: qHTS assay to identify small molecule agonists of the constitutive androstane receptor (CAR) signaling pathway (AID 1224839). Note: nearly all actives have a fitted effect of over 15% in size. The method, boiled down:
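HepG2 cells stably co-transfected with hCAR and a CYP2B6-2.2kb luciferase reporter; compounds at 15 concentrations with 0.75 uM PK11195 present. After 24 hr at 37 C, luciferase read by ONE-Glo luminescence.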

Several values for one entry are separate records, joined by “and”; a condition that tells them apart may be missing. Equal values may be shown once. Results filed as inconclusive are left out. Some structures have more than one record in an assay (separate samples or runs), and their calls can disagree. Activity calls are given as the source filed them. Unless noted, calls come from the whole dose curve; as a rule, active = well fitted curve in the direction sought with a large enough effect in the repeat runs; inconclusive = weak or mixed curves; inactive = no such curve, though single readings can be large; an effect the other way counts as inactive or inconclusive.
% is set by controls: 0 for no effect and ±100 for the full control effect.

Sequence of Nuclear receptor subfamily 1 group I member 3 (Homo sapiens) (Q14994 whole entry, looked up): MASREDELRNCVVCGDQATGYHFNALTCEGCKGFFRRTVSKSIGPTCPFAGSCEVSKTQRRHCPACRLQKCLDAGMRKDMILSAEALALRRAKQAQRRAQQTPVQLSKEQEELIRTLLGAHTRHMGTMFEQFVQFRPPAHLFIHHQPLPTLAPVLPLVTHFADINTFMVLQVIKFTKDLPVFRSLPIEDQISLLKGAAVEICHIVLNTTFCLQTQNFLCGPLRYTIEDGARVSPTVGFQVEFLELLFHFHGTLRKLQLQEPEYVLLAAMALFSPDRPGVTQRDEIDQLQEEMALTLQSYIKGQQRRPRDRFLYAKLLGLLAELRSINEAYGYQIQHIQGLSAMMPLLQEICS
Sequence of Luciferin 4-monooxygenase (Photinus pyralis) (P08659 whole entry, looked up): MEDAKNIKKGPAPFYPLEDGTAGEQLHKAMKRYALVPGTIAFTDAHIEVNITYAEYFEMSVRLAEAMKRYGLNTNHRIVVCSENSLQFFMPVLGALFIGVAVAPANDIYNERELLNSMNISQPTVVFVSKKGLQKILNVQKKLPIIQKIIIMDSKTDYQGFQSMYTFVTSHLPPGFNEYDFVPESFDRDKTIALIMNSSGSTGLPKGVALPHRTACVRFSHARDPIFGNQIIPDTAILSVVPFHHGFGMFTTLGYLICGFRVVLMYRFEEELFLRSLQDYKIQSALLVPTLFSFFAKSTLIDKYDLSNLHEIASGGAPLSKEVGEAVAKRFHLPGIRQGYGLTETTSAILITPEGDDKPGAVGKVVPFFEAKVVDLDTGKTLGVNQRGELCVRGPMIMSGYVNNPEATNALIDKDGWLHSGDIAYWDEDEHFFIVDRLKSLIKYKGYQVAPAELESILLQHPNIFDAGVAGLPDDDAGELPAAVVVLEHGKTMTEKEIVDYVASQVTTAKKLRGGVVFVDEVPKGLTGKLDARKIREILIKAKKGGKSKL
Sequence of Thyrotropin receptor (Homo sapiens) (P16473 whole entry, looked up): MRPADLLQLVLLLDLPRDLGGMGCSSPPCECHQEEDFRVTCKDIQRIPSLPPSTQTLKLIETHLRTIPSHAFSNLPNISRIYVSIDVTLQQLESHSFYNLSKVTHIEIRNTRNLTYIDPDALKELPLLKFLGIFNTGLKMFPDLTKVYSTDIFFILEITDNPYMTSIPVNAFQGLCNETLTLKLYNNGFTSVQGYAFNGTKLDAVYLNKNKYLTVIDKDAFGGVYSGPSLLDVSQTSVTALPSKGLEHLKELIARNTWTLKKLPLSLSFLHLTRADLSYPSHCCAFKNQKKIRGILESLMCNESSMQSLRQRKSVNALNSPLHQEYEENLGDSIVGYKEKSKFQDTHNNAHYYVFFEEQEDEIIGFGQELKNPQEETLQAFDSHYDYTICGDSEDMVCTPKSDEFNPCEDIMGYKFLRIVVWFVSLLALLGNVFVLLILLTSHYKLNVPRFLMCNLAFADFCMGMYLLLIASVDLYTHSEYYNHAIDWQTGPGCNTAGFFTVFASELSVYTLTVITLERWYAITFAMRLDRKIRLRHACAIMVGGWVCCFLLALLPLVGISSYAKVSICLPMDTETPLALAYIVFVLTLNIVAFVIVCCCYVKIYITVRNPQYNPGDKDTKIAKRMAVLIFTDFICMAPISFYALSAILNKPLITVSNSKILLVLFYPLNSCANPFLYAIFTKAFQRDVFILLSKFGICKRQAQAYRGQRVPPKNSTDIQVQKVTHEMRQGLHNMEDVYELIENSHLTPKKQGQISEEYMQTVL

As for `C#C[C@]1(O)CC[C@H]2[C@@H]3CCC4=CC(=O)CC[C@@H]4[C@H]3CC[C@@]21CC`, the Potency result is “inactive and 54.5 µM (active)” in experiment [1]; “inactive and 89.8 µM (active)” in experiment [10]; 43.6 µM (active) and inactive in experiment [12]. The Potency entry in [2], in [3], in [4], in experiment [5], in experiment [6] and in experiment [7] was “inactive” each time. Further, the Potency entry in experiment [8] and in [13] was “inactive” in each case. Also, the compound was classed as inactive in [9], in experiment [11] and in experiment [14].

With `CC(C)=CCC/C(C)=C/CO`, the Potency result in [1], in experiment [2], in experiment [3], in [4], in [5] and in [6] was “inactive” each time. Besides, the Potency result in experiment [7], in experiment [8], in experiment [10], in experiment [12] and in experiment [13] was “inactive” each time. Besides, the outcome in [11] and in [14] was inactive.

On to `O=C(OCc1ccccc1)c1ccccc1`, for which the Potency result in [1], in experiment [3], in [4], in [15], in [5] and in [16] was “inactive” in each case. Besides, the Potency result in [6], in experiment [7], in [8], in experiment [10], in experiment [17] and in experiment [12] was “inactive” throughout. The Potency result in [13] was “inactive”. In experiment [2], the Potency is 14.2 µM (active) and 11.2 µM (active) and 9.77 µM (active). Moreover, the outcome in [9], in [11] and in experiment [14] was inactive. Also, the activity change, positive = activation in experiment [18] was 13.6% (inactive).

As to `CCn1cc(C(=O)O)c(=O)c2ccc(C)nc21`, the Potency entry in [2], in experiment [3], in [4], in [6], in experiment [7] and in experiment [8] was “inactive” throughout. Also, the Potency result in [10], in experiment [12] and in experiment [13] was “inactive” in each case. Further, the compound was called inactive in [11] and in experiment [14].

For the compound `O=[N+]([O-])c1ccc(O)cc1`, the Potency in experiment [1] was 50.4 µM (active) and 30.6 µM (active) and 54.5 µM (active); in experiment [3], 50.4 µM (active); in experiment [5] it was 30.6 µM (active). In addition, the Potency result in experiment [2], in experiment [15], in experiment [19], in experiment [6], in experiment [7] and in experiment [8] was “inactive” in each case. Besides, the Potency entry in experiment [10], in experiment [12] and in experiment [13] was “inactive” each time. The compound was classed as inactive in experiment [9], in experiment [11] and in experiment [14].

For `C[C@]12C=CC(=O)C=C1CC[C@@H]1[C@@H]2C(=O)C[C@@]2(C)[C@H]1CC[C@]2(O)C(=O)CO`, the Potency entry in experiment [1], in experiment [2], in [3], in [4], in experiment [15] and in experiment [5] was “inactive” in each case. The Potency entry in [6], in experiment [7], in experiment [8], in experiment [10], in [12] and in experiment [13] was “inactive” each time. Moreover, the outcome in experiment [9], in [11] and in experiment [14] was inactive.

For `COC(=O)c1ccc(O)cc1`, the Potency result in experiment [1], in experiment [2], in experiment [3], in experiment [4], in experiment [5] and in experiment [6] was “inactive” each time. The Potency entry in experiment [7], in experiment [8], in experiment [10] and in [13] was “inactive” in each case. Further, in experiment [9], the call was inactive.

Consider `CC1=NN(c2ccccc2)C(=O)C1`, for which the Potency result in [1], in [2], in [3], in [4], in [5] and in [6] was “inactive” throughout. The Potency result in [7], in experiment [8], in experiment [10], in [12] and in experiment [13] was “inactive” in each case. In addition, the result in experiment [11] and in experiment [14] was inactive.
